Our source for the residual activity values is ChEMBL document CHEMBL2218924, “A broad activity screen in support of a chemogenomic map for kinase signalling research and drug discovery” (Biochem J, 2013).

Each structure is given as a SMILES string.

Test [1] deals with T1, Serine/threonine-protein kinase DCLK2 (Homo sapiens) (UniProt Q8N568).
T1 sequence (whole entry): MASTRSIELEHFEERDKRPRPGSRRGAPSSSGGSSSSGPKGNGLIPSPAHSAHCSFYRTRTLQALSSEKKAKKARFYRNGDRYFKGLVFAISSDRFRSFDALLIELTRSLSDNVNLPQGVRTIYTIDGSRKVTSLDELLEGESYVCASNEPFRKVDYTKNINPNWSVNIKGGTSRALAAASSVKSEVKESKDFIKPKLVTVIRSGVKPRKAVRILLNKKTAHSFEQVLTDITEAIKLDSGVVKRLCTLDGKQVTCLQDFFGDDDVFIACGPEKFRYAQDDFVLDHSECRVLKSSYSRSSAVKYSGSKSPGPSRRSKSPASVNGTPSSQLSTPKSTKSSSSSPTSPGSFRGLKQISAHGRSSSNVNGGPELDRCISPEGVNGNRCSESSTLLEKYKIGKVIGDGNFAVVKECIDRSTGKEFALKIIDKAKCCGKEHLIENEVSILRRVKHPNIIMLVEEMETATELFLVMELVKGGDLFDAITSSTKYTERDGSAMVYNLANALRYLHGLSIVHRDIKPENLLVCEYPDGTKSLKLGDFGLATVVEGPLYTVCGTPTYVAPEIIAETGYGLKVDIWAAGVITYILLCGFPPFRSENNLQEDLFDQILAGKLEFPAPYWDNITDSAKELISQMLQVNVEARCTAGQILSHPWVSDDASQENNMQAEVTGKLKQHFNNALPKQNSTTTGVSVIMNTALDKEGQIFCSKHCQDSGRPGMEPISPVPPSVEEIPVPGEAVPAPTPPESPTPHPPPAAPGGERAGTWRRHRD
To be noted: at 10 µM.

Test [2] addresses T2, Ephrin type-A receptor 1 (Homo sapiens) (UniProt P21709).
T2 sequence (whole entry): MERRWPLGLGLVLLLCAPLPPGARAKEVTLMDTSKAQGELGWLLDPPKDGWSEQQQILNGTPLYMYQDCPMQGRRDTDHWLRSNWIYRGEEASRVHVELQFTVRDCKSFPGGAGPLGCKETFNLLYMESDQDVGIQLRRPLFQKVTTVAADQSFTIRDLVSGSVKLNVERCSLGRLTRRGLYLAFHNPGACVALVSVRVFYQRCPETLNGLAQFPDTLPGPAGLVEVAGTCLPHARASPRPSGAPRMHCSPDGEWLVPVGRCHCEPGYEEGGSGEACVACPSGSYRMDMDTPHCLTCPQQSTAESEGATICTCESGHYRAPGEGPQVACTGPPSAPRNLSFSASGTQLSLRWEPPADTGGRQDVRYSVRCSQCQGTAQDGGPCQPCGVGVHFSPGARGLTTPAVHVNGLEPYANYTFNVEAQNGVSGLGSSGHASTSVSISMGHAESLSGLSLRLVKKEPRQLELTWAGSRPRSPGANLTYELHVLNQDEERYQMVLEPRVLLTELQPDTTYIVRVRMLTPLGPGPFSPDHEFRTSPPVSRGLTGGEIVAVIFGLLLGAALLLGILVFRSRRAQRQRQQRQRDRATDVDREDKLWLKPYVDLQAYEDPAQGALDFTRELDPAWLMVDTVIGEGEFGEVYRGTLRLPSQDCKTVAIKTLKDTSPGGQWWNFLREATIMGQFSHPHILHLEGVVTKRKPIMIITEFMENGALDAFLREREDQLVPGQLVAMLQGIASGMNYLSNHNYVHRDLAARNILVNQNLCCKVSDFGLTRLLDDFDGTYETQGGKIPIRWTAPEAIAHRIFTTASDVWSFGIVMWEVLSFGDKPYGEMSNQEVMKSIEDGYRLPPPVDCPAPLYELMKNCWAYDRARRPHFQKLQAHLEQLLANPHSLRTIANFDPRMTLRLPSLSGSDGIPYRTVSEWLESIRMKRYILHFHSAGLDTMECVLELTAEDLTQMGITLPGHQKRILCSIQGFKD
As to conditions: at 10 µM.

In test [3] the target is Death-associated protein kinase 2 (Homo sapiens) (UniProt Q9UIK4). As to conditions: at 1 µM.
Chain of Death-associated protein kinase 2 (Homo sapiens) (Q9UIK4 whole entry, looked up): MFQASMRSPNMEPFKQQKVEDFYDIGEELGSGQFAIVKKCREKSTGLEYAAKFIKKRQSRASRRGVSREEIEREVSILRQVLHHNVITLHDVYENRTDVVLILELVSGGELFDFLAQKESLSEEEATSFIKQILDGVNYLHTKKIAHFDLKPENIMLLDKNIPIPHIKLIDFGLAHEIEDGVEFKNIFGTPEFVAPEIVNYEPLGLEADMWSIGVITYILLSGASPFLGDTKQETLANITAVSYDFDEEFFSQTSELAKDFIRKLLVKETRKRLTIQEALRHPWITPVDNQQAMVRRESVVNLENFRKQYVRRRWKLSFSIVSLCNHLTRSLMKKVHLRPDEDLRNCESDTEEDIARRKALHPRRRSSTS
For test [4] the target is unchanged. As to conditions: at 10 µM.
The target in test [5] is T3, Myotonin-protein kinase (Homo sapiens) (UniProt Q09013).
T3 sequence (whole entry): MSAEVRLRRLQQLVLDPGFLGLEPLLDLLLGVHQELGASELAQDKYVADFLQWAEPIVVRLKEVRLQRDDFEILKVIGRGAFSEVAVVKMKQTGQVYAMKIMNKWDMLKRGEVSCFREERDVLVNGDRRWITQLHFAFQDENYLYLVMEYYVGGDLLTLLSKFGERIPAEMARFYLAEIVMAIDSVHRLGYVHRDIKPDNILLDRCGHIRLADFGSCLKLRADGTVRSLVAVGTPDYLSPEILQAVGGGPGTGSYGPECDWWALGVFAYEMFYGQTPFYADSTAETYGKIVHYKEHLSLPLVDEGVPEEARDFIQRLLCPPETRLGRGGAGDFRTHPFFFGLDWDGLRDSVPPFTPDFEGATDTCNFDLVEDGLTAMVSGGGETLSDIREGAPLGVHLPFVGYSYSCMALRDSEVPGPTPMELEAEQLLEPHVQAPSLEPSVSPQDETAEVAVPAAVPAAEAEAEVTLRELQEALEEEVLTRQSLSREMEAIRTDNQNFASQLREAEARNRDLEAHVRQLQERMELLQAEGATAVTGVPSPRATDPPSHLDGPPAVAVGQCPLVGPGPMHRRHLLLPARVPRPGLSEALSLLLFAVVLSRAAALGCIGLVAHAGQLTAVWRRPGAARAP
To be noted: at 1 µM.

Test [6] deals with T3, Myotonin-protein kinase (Homo sapiens). As to conditions: at 10 µM.
For test [7], the target named is T1, Serine/threonine-protein kinase DCLK2 (Homo sapiens). To be noted: at 1 µM.
For test [8], the target named is T4, Discoidin domain-containing receptor 2 (Homo sapiens) (UniProt Q16832).
T4 sequence (whole entry): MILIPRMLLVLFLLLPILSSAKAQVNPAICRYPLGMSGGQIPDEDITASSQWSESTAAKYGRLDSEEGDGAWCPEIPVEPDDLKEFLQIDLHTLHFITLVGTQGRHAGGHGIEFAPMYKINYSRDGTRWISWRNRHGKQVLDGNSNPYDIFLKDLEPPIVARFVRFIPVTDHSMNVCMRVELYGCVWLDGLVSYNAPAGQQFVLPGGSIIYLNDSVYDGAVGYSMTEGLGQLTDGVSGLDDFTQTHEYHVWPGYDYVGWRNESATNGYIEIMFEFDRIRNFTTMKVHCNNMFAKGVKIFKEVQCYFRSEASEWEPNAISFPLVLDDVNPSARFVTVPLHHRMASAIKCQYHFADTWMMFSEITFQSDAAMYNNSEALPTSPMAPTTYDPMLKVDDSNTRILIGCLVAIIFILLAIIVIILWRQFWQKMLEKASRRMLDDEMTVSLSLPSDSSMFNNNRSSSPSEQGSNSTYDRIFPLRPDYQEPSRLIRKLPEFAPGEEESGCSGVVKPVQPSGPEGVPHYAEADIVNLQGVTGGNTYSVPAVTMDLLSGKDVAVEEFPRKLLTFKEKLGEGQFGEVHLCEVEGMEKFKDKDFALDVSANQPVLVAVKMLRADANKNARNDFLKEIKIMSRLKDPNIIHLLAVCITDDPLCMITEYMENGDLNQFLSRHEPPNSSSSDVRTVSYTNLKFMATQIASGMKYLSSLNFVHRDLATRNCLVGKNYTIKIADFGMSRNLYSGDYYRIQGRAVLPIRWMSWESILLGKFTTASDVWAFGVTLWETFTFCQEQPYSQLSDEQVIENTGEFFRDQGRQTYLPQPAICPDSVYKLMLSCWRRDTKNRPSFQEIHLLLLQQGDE
As to conditions: at 1 µM.

Test [9] addresses T4, Discoidin domain-containing receptor 2 (Homo sapiens). As to conditions: at 10 µM.
The target in test [10] is T5, Serine/threonine-protein kinase 17A (Homo sapiens) (UniProt Q9UEE5).
T5 sequence (whole entry): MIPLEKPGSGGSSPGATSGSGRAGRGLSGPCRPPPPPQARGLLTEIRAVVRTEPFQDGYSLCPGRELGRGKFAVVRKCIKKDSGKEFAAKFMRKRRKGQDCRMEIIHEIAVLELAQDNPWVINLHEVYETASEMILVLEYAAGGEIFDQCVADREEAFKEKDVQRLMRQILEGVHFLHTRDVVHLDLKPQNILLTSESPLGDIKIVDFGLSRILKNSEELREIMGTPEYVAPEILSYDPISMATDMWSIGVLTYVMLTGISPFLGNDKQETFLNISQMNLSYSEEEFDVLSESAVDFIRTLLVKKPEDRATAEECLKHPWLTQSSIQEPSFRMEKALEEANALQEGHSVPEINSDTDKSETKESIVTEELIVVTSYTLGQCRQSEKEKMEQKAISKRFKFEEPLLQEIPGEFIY
As to conditions: at 1 µM.

The target of test [11] is T5, Serine/threonine-protein kinase 17A (Homo sapiens). To be noted: at 10 µM.
Test [12] addresses T6, Dual specificity tyrosine-phosphorylation-regulated kinase 2 (Homo sapiens) (UniProt Q92630).
T6 sequence (whole entry): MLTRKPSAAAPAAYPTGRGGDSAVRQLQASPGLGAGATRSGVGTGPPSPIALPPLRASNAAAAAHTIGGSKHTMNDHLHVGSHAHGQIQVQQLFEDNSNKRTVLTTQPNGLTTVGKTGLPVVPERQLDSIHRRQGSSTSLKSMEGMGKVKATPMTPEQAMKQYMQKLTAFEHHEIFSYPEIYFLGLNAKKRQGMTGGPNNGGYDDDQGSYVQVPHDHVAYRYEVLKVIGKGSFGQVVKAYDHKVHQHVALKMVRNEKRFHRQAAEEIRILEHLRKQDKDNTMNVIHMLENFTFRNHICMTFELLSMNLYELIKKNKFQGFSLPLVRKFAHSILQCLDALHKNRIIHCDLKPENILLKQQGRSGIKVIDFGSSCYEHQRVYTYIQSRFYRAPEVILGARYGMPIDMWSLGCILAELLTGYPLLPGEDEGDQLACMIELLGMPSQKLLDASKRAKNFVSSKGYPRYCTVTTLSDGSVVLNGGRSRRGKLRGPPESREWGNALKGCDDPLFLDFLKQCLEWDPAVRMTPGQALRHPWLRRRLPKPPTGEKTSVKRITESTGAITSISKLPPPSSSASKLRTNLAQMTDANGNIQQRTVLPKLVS
To be noted: at 10 µM.

The target in test [13] is T2, Ephrin type-A receptor 1 (Homo sapiens). To be noted: at 1 µM.
Test [14] has as its target T7, Ephrin type-A receptor 3 (Homo sapiens) (UniProt P29320).
T7 sequence (whole entry): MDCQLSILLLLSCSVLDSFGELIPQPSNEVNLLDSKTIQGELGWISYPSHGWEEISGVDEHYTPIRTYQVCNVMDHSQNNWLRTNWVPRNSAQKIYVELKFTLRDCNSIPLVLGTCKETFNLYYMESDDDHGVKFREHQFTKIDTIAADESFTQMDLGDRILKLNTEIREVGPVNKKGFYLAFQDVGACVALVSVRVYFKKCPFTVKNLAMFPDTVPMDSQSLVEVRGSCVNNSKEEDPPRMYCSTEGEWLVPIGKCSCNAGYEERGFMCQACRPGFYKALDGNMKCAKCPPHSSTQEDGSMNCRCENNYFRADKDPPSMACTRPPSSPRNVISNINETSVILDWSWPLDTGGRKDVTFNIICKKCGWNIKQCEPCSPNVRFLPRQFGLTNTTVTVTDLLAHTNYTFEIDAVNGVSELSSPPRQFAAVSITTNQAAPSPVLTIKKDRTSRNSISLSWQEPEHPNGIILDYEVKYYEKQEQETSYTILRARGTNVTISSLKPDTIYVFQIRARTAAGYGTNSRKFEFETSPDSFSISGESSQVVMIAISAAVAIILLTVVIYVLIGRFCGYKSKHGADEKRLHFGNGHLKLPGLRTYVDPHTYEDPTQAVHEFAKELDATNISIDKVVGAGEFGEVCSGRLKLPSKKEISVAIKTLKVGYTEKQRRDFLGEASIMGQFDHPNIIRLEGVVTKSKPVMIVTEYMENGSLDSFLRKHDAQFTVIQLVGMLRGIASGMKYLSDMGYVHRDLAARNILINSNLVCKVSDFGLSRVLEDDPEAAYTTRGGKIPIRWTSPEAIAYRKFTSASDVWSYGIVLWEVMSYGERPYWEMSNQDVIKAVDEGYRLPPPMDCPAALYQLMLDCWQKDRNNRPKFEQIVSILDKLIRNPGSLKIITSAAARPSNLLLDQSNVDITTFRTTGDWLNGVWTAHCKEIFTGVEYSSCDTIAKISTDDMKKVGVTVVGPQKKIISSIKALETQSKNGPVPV
As to conditions: at 1 µM.

For test [15], the target named is Epidermal growth factor receptor (Homo sapiens) (UniProt P00533). As to conditions: at 1 µM.
Chain of Epidermal growth factor receptor (Homo sapiens) (P00533 whole entry): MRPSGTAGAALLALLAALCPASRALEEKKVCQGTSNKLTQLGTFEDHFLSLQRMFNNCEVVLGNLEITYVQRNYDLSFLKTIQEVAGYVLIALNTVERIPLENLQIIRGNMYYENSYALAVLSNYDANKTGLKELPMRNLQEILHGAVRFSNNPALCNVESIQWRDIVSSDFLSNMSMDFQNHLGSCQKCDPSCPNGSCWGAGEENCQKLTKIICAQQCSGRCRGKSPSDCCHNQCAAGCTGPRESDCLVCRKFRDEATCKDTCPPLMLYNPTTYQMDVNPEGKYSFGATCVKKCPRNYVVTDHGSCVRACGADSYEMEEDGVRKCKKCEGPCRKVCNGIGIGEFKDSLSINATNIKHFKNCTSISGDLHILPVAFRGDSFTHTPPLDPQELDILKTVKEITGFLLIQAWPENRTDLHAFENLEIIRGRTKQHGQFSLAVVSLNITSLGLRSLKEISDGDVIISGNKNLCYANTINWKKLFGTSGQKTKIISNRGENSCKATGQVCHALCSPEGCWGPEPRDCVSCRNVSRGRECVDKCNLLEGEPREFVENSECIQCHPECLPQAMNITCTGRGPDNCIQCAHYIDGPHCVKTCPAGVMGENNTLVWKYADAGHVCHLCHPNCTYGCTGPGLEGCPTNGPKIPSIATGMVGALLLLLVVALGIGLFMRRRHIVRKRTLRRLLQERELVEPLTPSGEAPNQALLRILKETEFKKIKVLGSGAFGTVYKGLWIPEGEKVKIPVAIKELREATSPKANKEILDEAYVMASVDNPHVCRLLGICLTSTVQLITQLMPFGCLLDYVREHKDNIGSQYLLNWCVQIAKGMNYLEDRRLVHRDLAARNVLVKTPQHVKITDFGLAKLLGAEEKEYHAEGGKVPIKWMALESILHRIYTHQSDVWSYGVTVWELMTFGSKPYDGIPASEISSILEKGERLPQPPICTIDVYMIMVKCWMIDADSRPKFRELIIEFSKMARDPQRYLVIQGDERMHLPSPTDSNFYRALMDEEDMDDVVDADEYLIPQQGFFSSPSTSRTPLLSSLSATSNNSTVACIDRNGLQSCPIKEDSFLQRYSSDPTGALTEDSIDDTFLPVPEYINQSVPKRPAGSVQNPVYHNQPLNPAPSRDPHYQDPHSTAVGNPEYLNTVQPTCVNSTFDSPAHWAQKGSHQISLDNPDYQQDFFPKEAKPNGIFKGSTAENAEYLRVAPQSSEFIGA
Test [16] shares this target. To be noted: at 10 µM.

In the case of `O=S(=O)(NCCNC/C=C/c1ccc(Br)cc1)c1cccc2cnccc12`, the residual activity came out at 100% in [1] and 63% in [2].

As to `COc1ccc(CNC(=O)Nc2ncc([N+](=O)[O-])s2)cc1`, the residual activity in test [3] came to 102%; in test [4], 104%; in test [5], 100%; in [6] it was 80%.

Turning to `c1ccc(-c2cnc(Nc3ccc(OCCN4CCCC4)cc3)s2)cc1`, the residual activity was 108% in [7]; 54% in test [1]; 100% in [8]; 48% in test [9]; 31% in test [10]; 4% in [11]. Also, the residual activity in [12] worked out at 62%; in test [13], 77%; in [2] it was 60%; in test [14], 104%.

Regarding `O=c1c(-c2ccc(F)cc2)c(-c2ccncc2)[nH]n1-c1ccc(Cl)cc1`, the residual activity in [7] was found to be 122%; in test [9], 36%; in test [6], 99%; in test [11], 71%; in test [15] it was 54%; in test [16] it was 6%. In test [2], the residual activity came out at 56%.

As a reminder, the residual activity is the signal under treatment as a percentage of the control signal.
